Measured values published in publication PMC11006913.
Changes are numbered by the printed parent chain.

Assays:
Test in all cases: PBM; 200 nM protein, PBS
Settings in all cases: dsDNA, one strand shown
NKX2-6 [1] = target: T1, NKX2-6 (Homo sapiens, UniProt A6NCS4 118-204)
T1 sequence: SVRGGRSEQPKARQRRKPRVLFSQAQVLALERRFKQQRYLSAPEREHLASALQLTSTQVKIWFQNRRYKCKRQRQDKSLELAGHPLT

NKX2-6 [2] = target: T2, NKX2-6 (Homo sapiens, UniProt A6NCS4 118-204, F151L)
T2 sequence: T1 sequence with F34L

PITX2 = PITX2 (Homo sapiens, UniProt Q99697 72-157)
ALX3 [3] = target: ALX3 (Homo sapiens, UniProt O95076 139-225)
ALX3 [4] = target: ALX3 (Homo sapiens, UniProt O95076 139-225, L168Q)
VAX1 [5] = target: VAX1 (Homo sapiens, UniProt Q5SQQ9 86-172)
VAX1 [6] = target: VAX1 (Homo sapiens, UniProt Q5SQQ9 86-172, T142I)
VAX1 [7] = target: VAX1 (Homo sapiens, UniProt Q5SQQ9 86-172, K157R)
Sequence of VAX1 (Homo sapiens, UniProt Q5SQQ9 86-172, K157R) (Q5SQQ9 86-172 K157R): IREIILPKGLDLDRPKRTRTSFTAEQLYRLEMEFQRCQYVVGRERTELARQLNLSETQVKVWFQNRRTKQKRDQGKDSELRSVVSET

Sequence of VAX1 (Homo sapiens, UniProt Q5SQQ9 86-172, T142I) (Q5SQQ9 86-172 T142I): as the sequence (Q5SQQ9 86-172 K157R) above, with T57I, R72K counted along it
Sequence of VAX1 (Homo sapiens, UniProt Q5SQQ9 86-172) (Q5SQQ9 86-172): as the sequence (Q5SQQ9 86-172 K157R) above, with R72K counted along it
Sequence of ALX3 (Homo sapiens, UniProt O95076 139-225, L168Q) (O95076 139-225 L168Q): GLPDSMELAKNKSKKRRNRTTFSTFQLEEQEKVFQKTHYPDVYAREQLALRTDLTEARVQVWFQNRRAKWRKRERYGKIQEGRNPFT
Sequence of ALX3 (Homo sapiens, UniProt O95076 139-225) (O95076 139-225): as the sequence (O95076 139-225 L168Q) above, with Q30L counted along it

With GGGCGGCA the binding signal (NKX2-6 [1]) was 9.62 upbm affinity estimate (log intensity, higher = more binding, comparable within an allelic series) and the binding signal (NKX2-6 [2]) was 9.36 upbm affinity estimate (log intensity, higher = more binding, comparable within an allelic series).
In the case of CGTCTGGC, the binding signal (NKX2-6 [1]) is reported as 9.46 upbm affinity estimate (log intensity, higher = more binding, comparable within an allelic series) and the binding signal (NKX2-6 [2]) is reported as 9.41 upbm affinity estimate (log intensity, higher = more binding, comparable within an allelic series).
For GGAAAGTA, the binding signal (NKX2-6 [1]) was 11.2 upbm affinity estimate (log intensity, higher = more binding, comparable within an allelic series) and the binding signal (NKX2-6 [2]) was 9.87 upbm affinity estimate (log intensity, higher = more binding, comparable within an allelic series).
In the case of ATCACTCA, the binding signal (NKX2-6 [1]) is reported as 12.1 upbm affinity estimate (log intensity, higher = more binding, comparable within an allelic series) and the binding signal (NKX2-6 [2]) is reported as 9.9 upbm affinity estimate (log intensity, higher = more binding, comparable within an allelic series).
With AGCGGAGC the binding signal (NKX2-6 [1]) was 9.34 upbm affinity estimate (log intensity, higher = more binding, comparable within an allelic series) and the binding signal (NKX2-6 [2]) was 9.31 upbm affinity estimate (log intensity, higher = more binding, comparable within an allelic series).
GTTAAGTA was tested, and the binding signal (NKX2-6 [1]) was 13.5 upbm affinity estimate (log intensity, higher = more binding, comparable within an allelic series) and the binding signal (NKX2-6 [2]) was 10.8 upbm affinity estimate (log intensity, higher = more binding, comparable within an allelic series).
With ACCTCTCA the binding signal (NKX2-6 [1]) was 12 upbm affinity estimate (log intensity, higher = more binding, comparable within an allelic series) and the binding signal (NKX2-6 [2]) was 9.82 upbm affinity estimate (log intensity, higher = more binding, comparable within an allelic series).
CCAAGGCA was tested, and the binding signal (NKX2-6 [1]) was 9.52 upbm affinity estimate (log intensity, higher = more binding, comparable within an allelic series) and the binding signal (NKX2-6 [2]) was 9.42 upbm affinity estimate (log intensity, higher = more binding, comparable within an allelic series).
With AGCTGCAG the binding signal (NKX2-6 [1]) was 9.32 upbm affinity estimate (log intensity, higher = more binding, comparable within an allelic series) and the binding signal (NKX2-6 [2]) was 9.44 upbm affinity estimate (log intensity, higher = more binding, comparable within an allelic series).
In the case of CGTCGGAC, the binding signal (NKX2-6 [1]) is reported as 9.07 upbm affinity estimate (log intensity, higher = more binding, comparable within an allelic series) and the binding signal (NKX2-6 [2]) is reported as 9.37 upbm affinity estimate (log intensity, higher = more binding, comparable within an allelic series).
AGGGACGA was tested, and the binding signal (NKX2-6 [1]) was 9.37 upbm affinity estimate (log intensity, higher = more binding, comparable within an allelic series) and the binding signal (NKX2-6 [2]) was 9.28 upbm affinity estimate (log intensity, higher = more binding, comparable within an allelic series).
For CTGTGGCC, the binding signal (NKX2-6 [1]) was 9.24 upbm affinity estimate (log intensity, higher = more binding, comparable within an allelic series), the binding signal (PITX2) was 7.86 upbm affinity estimate (log intensity, higher = more binding, comparable within an allelic series) and the binding signal (NKX2-6 [2]) was 9.38 upbm affinity estimate (log intensity, higher = more binding, comparable within an allelic series).
In the case of ACTTACAT, the binding signal (NKX2-6 [1]) is reported as 11.6 upbm affinity estimate (log intensity, higher = more binding, comparable within an allelic series), the binding signal (ALX3 [3]) is reported as 8.97 upbm affinity estimate (log intensity, higher = more binding, comparable within an allelic series) and the binding signal (ALX3 [4]) is reported as 8.46 upbm affinity estimate (log intensity, higher = more binding, comparable within an allelic series). For the same sequence, the binding signal (NKX2-6 [2]) was 9.95 upbm affinity estimate (log intensity, higher = more binding, comparable within an allelic series).
In the case of CGGCGGCC, the binding signal (NKX2-6 [1]) is reported as 9.64 upbm affinity estimate (log intensity, higher = more binding, comparable within an allelic series) and the binding signal (NKX2-6 [2]) is reported as 9.33 upbm affinity estimate (log intensity, higher = more binding, comparable within an allelic series).
In the case of CAGGGACG, the binding signal (NKX2-6 [1]) is reported as 9.36 upbm affinity estimate (log intensity, higher = more binding, comparable within an allelic series) and the binding signal (NKX2-6 [2]) is reported as 9.43 upbm affinity estimate (log intensity, higher = more binding, comparable within an allelic series).
With ACGCATCC the binding signal (NKX2-6 [1]) was 9.51 upbm affinity estimate (log intensity, higher = more binding, comparable within an allelic series) and the binding signal (NKX2-6 [2]) was 9.35 upbm affinity estimate (log intensity, higher = more binding, comparable within an allelic series).
AGTGGCTA was tested, and the binding signal (NKX2-6 [1]) was 11.9 upbm affinity estimate (log intensity, higher = more binding, comparable within an allelic series) and the binding signal (NKX2-6 [2]) was 9.95 upbm affinity estimate (log intensity, higher = more binding, comparable within an allelic series).
ACCAGAGC was tested, and the binding signal (NKX2-6 [1]) was 9.39 upbm affinity estimate (log intensity, higher = more binding, comparable within an allelic series) and the binding signal (NKX2-6 [2]) was 9.5 upbm affinity estimate (log intensity, higher = more binding, comparable within an allelic series).
For CGCTTAAG, the binding signal (NKX2-6 [1]) was 12.2 upbm affinity estimate (log intensity, higher = more binding, comparable within an allelic series), the binding signal (VAX1 [5]) was 9.23 upbm affinity estimate (log intensity, higher = more binding, comparable within an allelic series) and the binding signal (NKX2-6 [2]) was 9.9 upbm affinity estimate (log intensity, higher = more binding, comparable within an allelic series). The binding signal (VAX1 [6]) was 8.86 upbm affinity estimate (log intensity, higher = more binding, comparable within an allelic series) and the binding signal (VAX1 [7]) was 9.02 upbm affinity estimate (log intensity, higher = more binding, comparable within an allelic series).
In the case of ATCTTCAC, the binding signal (NKX2-6 [1]) is reported as 11.1 upbm affinity estimate (log intensity, higher = more binding, comparable within an allelic series) and the binding signal (NKX2-6 [2]) is reported as 9.83 upbm affinity estimate (log intensity, higher = more binding, comparable within an allelic series).
In the case of CAGTCTGC, the binding signal (NKX2-6 [1]) is reported as 9.37 upbm affinity estimate (log intensity, higher = more binding, comparable within an allelic series) and the binding signal (NKX2-6 [2]) is reported as 9.38 upbm affinity estimate (log intensity, higher = more binding, comparable within an allelic series).
For GTTCCACA, the binding signal (NKX2-6 [1]) was 9.21 upbm affinity estimate (log intensity, higher = more binding, comparable within an allelic series) and the binding signal (NKX2-6 [2]) was 9.42 upbm affinity estimate (log intensity, higher = more binding, comparable within an allelic series).
ACGGACGA was tested, and the binding signal (NKX2-6 [1]) was 9.27 upbm affinity estimate (log intensity, higher = more binding, comparable within an allelic series) and the binding signal (NKX2-6 [2]) was 9.49 upbm affinity estimate (log intensity, higher = more binding, comparable within an allelic series).
With CGGGGGCC the binding signal (NKX2-6 [1]) was 9.04 upbm affinity estimate (log intensity, higher = more binding, comparable within an allelic series) and the binding signal (NKX2-6 [2]) was 9.04 upbm affinity estimate (log intensity, higher = more binding, comparable within an allelic series).
With CACCGCGC the binding signal (NKX2-6 [1]) was 8.99 upbm affinity estimate (log intensity, higher = more binding, comparable within an allelic series) and the binding signal (NKX2-6 [2]) was 9.25 upbm affinity estimate (log intensity, higher = more binding, comparable within an allelic series).
With ACACGCGG the binding signal (NKX2-6 [1]) was 9.54 upbm affinity estimate (log intensity, higher = more binding, comparable within an allelic series) and the binding signal (NKX2-6 [2]) was 9.38 upbm affinity estimate (log intensity, higher = more binding, comparable within an allelic series).
In the case of GCTATTGA, the binding signal (NKX2-6 [1]) is reported as 11.7 upbm affinity estimate (log intensity, higher = more binding, comparable within an allelic series) and the binding signal (NKX2-6 [2]) is reported as 9.84 upbm affinity estimate (log intensity, higher = more binding, comparable within an allelic series).
For CGCTCGGC, the binding signal (NKX2-6 [1]) was 9.08 upbm affinity estimate (log intensity, higher = more binding, comparable within an allelic series), the binding signal (VAX1 [5]) was 6.93 upbm affinity estimate (log intensity, higher = more binding, comparable within an allelic series) and the binding signal (NKX2-6 [2]) was 9.38 upbm affinity estimate (log intensity, higher = more binding, comparable within an allelic series). For the same sequence, the binding signal (VAX1 [6]) was 6.99 upbm affinity estimate (log intensity, higher = more binding, comparable within an allelic series) and the binding signal (VAX1 [7]) was 6.71 upbm affinity estimate (log intensity, higher = more binding, comparable within an allelic series).
